High-throughput results deposited in PubChem by Paczesny and Yang Labs, IUPUI and University of Michigan.
ST2 IL33 inh – inhibitors of human ST2 (IL1RL1) binding to IL-33, primary screen, biochemical, AlphaLISA; inhibition, % for hits at 17 µM; Interleukin-1 receptor-like 1 (Homo sapiens), Q01638; AID 1259354, 2018; 78,000 tested, 2.3% active; AlphaLISA ST2-Fc/biotin-IL-33 interaction, 1 h; in the data active = inhibition above about 30%
An asterisk follows results filed as active; i = inactive. This excerpt belongs to a sample that is enriched for hits.

SMILES	ST2 IL33 inh
CCOC(=O)c1c(NC(=O)CSc2cn(CC)c3ccccc23)sc2c1CCCC2	i
CN1CCN(CCCNC(=O)c2cc(-c3ccncc3)nc3ccccc23)CC1	i
CCOC(=O)C1C(=O)C=C(c2cccc(OC)c2)CC1c1cccc(OC)c1OC (stereo not given)	i
CCC(C)N=Cc1c(NCCO)nc2c(C)cccn2c1=O (stereo not given)	i
CCN(CC)Cc1c(O)ccc2cc(-c3nc4ccccc4[nH]3)c(=O)oc12	i
CNC(=O)c1cccnc1N1CCC(N2CCCC(C(=O)N3CCCC3)C2)CC1 (stereo not given)	33.0%*
N#Cc1ccccc1NC(=O)CC1Sc2ccc(C(F)(F)F)cc2NC1=O (stereo not given)	i
COc1ccc([C@@H](C)NC(=O)N2CCC(n3cc(C(C)(C)N)nn3)CC2)cc1	i
Cc1ccc(C2Nc3ccccc3NC3=C2C(=O)CCC3)o1 (stereo not given)	32.0%*
CCCC(=O)Nc1ccc(Nc2nc(C)cc(Nc3ccc(OC)cc3)n2)cc1	i
Cn1cc(C(=O)NC2CCN(Cc3ccccc3)CC2)c2c3ccccc3n(C)c2c1=O	i
CCCCOc1ccc2c(C)cc(=O)oc2c1I	i
COc1ccc(OC)c(-c2c(C#N)c(N)nc(OC)c2C#N)c1	i
COc1cccc(NC(=O)CCC2CCN(C(=O)c3cnsn3)CC2)c1	i
O=C1CCCC2=C1C(c1ccc(Cl)cc1)C1=C(N2)c2ccccc2C1=O (stereo not given)	i
Oc1c(C=NCCc2ccccc2)[nH]c2ccc(Br)c(Cl)c12	32.0%*
CCn1c2ccccc2c2cc(NC(=O)CSc3cc(=O)n(C)c4ccccc34)ccc21	i
COc1cc2c(cc1OC)CN(C/C=C/c1ccccc1)CC2	i
Cc1ncnc(N2CCC(N3CCCC(C(=O)N4CCCC4)C3)CC2)c1C (stereo not given)	i
O=C(Nc1cccc(F)c1)N1C[C@@H]2C[C@H](C1)c1ccc(-c3cc4ccccc4s3)c(=O)n1C2	i
Cc1nccn1-c1ccc(NC(=O)C2CCCN(CCCc3ccccc3)C2)cc1 (stereo not given)	i
CCN(CC)C(=O)Cc1cn(C)c2ccccc12	i
O=C1C(=O)N(CN2CCCCCC2)c2ccccc21	42.0%*
COc1ccc(Nc2ccc3c4c(ncnc24)-c2ccccc2C3=O)cc1	i
COc1ccccc1C(C)N(C)C(=O)c1cc(C)c(C)c(S(N)(=O)=O)c1 (stereo not given)	i
SMILES	ST2 IL33 inh
CC(C)Oc1ccc(-c2nc3s/c(=C\c4ccco4)c(=O)n3n2)cc1	i
CCCCNC(=O)C1(O)c2cc(Br)ccc2NC(=O)N1c1ccccc1 (stereo not given)	i
CCOc1ccc(NC(=O)c2cc(OC)cc(OC)c2)c([N+](=O)[O-])c1	i
O=C(CCCn1c(=O)c2sccc2n(Cc2ccccc2F)c1=O)NCc1ccco1	i
COc1ncc(-c2cc(NCCN(C)C)nc3[nH]ccc23)c(OC)n1	i
Cc1ccnc(NC(=O)C2CC(=O)N(c3ccc(F)cc3)C2)c1 (stereo not given)	i
CCN(CC)C(=O)C1CCCN(CC(=O)Nc2c(C)nn(CC)c2C)C1 (stereo not given)	i
O=C(c1cn(Cc2ccccc2F)nn1)N1CCCC(C(=O)N2CCOCC2)C1 (stereo not given)	i
O=C(NC[C@H]1O[C@@H](CO)[C@@H](O)[C@H]1N1CCN(c2cccc(C(F)(F)F)c2)CC1)c1cccc(F)c1	i
O=C(CSc1nc2ccccc2[nH]1)Nc1cccc([N+](=O)[O-])c1	i
COc1cccc(N2CCN(C3CCC(C)C3)CC2)c1 (stereo not given)	31.0%*
O=C1S/C(=C\c2ccc(O)cc2)C(=O)N1c1ccc(O)cc1	i
COc1cccc(NC(=O)c2cc3cc4ccc(OC)cc4nc3o2)c1	38.0%*
Cc1ccc(C2C3=C(Nc4c2c(=O)[nH]c(=O)n4C)c2ccccc2C3=O)cc1 (stereo not given)	38.0%*
COc1ccc(C=C2C(=O)OC(C)(C(C)(C)C)OC2=O)cc1OC (stereo not given)	i
c1cc(CN2CCCN(C3CCC4(CCNCC4)CC3)CC2)ccn1	i
Cc1ccc(NC(=O)CNC(=O)Cn2ccc3ccccc3c2=O)c(Br)c1	i
COC(=O)c1c[nH]n2c(=O)c(Cc3cccc(C)c3)c(C)nc12	i
O=C1N=c2ccc(Br)cc2=C1c1sc(Nc2cccc(C(F)(F)F)c2)nc1O	i
O=[N+]([O-])c1ccc(N2CCN(c3nc(N4CCN(CCO)CC4)nc4ccccc34)CC2)cc1	31.0%*
Cc1nc(CCNC(=O)c2cnn(-c3ccccn3)c2C)sc1C	i
Cc1ccc2c(C)ccc(O)c2n1	31.0%*
Cc1ccc(Cl)cc1NC(=O)CN1CCN(Cc2ccccc2F)S1(=O)=O	97.0%*
COc1ccc(Br)cc1/C=C1N=C(/C=C/c2ccccc2OC)OC\1=O	i
O=C(CN1C(=O)/C(=C\c2cccc(Cl)c2)Sc2ccccc21)NCc1cccnc1	i
COc1cc(OC)cc(C(=O)OCc2nc3ccccc3s2)c1	i
CCc1ccccc1NC(=O)c1c(OC)cccc1OC	i
CN1CCN(C(=O)CNS(=O)(=O)c2cccs2)CC1	i
